Sampled rows, rich in hits. Any-hit rate of the full collection: about 1.2%.
RGS4-Gao reg: modulates binding of RGS4 to human Galphao. 220,000 compounds, 0.33% hits. Multiplexed bead flow cytometry; actives lie on both sides. binding response (% of control), % at 10 µM; in the data active = binding response below about 49% or above about 150%; inactive = in between;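 note: fluorescent Galphao activated with aluminum fluoride binding bead-coupled RGS4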
RGS7-Gao: human RGS7-Galphao interaction regulation. Multiplexed bead flow cytometry, RGS7-Galphao binding; actives lie on both sides. P09471. 220,000 compounds, 0.35% hits. AID 1439. binding response (% of control), % at 10 µM; in the data active = binding response below about 49% or above about 150%; inconclusive = no clear call, values can overlap the other calls; inactive = in between;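 note: fluorescent Galphao held in activated GDP-AlF4 state binding bead-coupled RGS7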
Avidin fluor: compound fluoresces at 488/530 nm on avidin beads; compound fluorescence 488/530 nm, flow cytometry; active compounds read high; fluorescence (KMESF) at 10 µM; 220,000 compounds, 0.38% hits; in the data active = fluorescence above about 47
RGS8-Gao: modulates binding of RGS8 to human Galphao. P09471. multiplexed bead flow cytometry; actives lie on both sides. response (percent of control binding), % at 10 µM. 220,000 compounds, 0.34% hits. AID 1423; in the data active = response below about 60% or above about 140%; inactive = in between;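 note: Galphao activated as the GDP aluminium fluoride complex binding bead-coupled RGS8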
RGS16-Gao: RGS16-Galphao interaction regulator (human); 220,000 compounds, 0.38% hits; binding response (% of control), % at 10 µM; AID 1441; bead-based flow cytometry RGS16-Galphao binding, fluorescence; actives lie on both sides; O15492+P09471;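 note: Galphao activated by GDP with aluminum fluoride before binding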
Target sequence (O15492 whole entry, looked up): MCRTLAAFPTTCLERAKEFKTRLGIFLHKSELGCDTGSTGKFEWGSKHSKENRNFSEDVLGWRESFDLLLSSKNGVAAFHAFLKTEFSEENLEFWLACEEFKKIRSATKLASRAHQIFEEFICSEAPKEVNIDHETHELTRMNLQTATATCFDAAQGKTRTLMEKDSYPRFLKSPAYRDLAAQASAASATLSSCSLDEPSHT
Target sequence (P09471 whole entry, looked up): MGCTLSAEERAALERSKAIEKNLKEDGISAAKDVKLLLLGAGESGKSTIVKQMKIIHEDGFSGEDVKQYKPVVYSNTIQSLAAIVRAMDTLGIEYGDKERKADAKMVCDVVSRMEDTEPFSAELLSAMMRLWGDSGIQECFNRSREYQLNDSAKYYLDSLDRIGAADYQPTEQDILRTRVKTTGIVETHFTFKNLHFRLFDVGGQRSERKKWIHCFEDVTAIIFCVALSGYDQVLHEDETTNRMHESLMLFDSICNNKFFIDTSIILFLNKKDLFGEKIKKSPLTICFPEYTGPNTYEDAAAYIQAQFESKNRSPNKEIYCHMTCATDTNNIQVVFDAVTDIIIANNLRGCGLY
GSH fluor: compound fluoresces at 488/530 nm on GSH beads; 190,000 compounds, 0.25% hits; fluorescence (KMESF) at 10 µM; GSH beads flow cytometry, compound fluorescence 488/530 nm; active compounds read high; AID 1776; in the data active = fluorescence above about 89;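 note: glutathione beads carrying GST-tagged Bcl family fusion proteins plus one bare bead set; values are compound well signal with DMSO vehicle wells as background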
RGS-Gao: RGS4-Galphao interaction regulator (human) | RGS4–Galpha-o binding response, % at 10 µM | multiplexed bead flow cytometry, RGS–Galpha-o binding | 1,600 compounds, 99% hits | AID 1504 | shares compounds with RGS16-Gao;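 note: fluorescently labeled Galpha-o bound to GDP with aluminium fluoride binding biotinylated RGS beads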
Avidin counter: interferes with biotinylated probe binding to avidin beads; shares compounds with RGS16-Gao; 1,700 tested, under 10 active; inhibition, % at 10 µM; streptavidin beads, fluorescein-biotin binding, flow cytometry;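 active = inhibition above 50%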;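 note: median green fluorescence of gated singlet beads compared with DMSO control wells; 0% = DMSO wells and 100% = complete loss of bead fluorescence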
RGS8-Gao confirm: confirmation of regulators of human RGS8-Galphao interaction | shares compounds with RGS16-Gao | bead-based flow cytometry RGS8-Galphao binding, fluorescence; actives lie on both sides | binding response (% of control), % at 10 µM | 1,700 compounds, 3% hits | AID 1836; in the data active = binding response below about 72% or above about 130%; inactive = in between;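 note: Galphao activated as GDP AlF4 complex before binding bead RGS8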
RGS7-Gao single: RGS7-Galphao interaction regulation, single point confirmation; 1,700 compounds, 7.8% hits; bead-based flow cytometry RGS7-Galphao binding; actives lie on both sides; response (percent of control binding), % at 10 µM; AID 1837; shares compounds with RGS16-Gao; in the data active = response below about 75% or above about 130%; inactive = in between;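 note: fluorescent Galphao activated with GDP and aluminum fluoride binding bead-coupled RGS7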
RGS16-Gao single: RGS16-Galphao interaction regulation, single point confirmation. shares compounds with RGS16-Gao. bead-based flow cytometry, RGS16-Galphao binding; actives lie on both sides. response (% of control binding), % at 10 µM. 1,700 compounds, 4% hits. AID 1838; in the data active = response below about 74% or above about 130%; inactive = in between;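 note: Galphao activated as the GDP aluminium fluoride complex binding bead-coupled RGS16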
RGS4-Gao confirm: confirmation of regulators of human RGS4-Galphao interaction; RGS4-Galphao binding, multiplexed bead flow cytometry; actives lie on both sides; 1,700 compounds, 4% hits; binding response (% of control), % at 10 µM; shares compounds with RGS16-Gao; in the data active = binding response below about 74% or above about 130%; inactive = in between
RGS19-Gao conf: confirmation of regulators of human RGS19-Galphao interaction. bead-based flow cytometry RGS19-Galphao binding; actives lie on both sides. response (percent of control binding), % at 10 µM. 1,700 compounds, 5% hits. shares compounds with RGS16-Gao; in the data active = response below about 50% or above about 160%; inactive = in between;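 note: 100% = no compound control and 0% = blank background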
Numbers without * were called inactive; i = inactive; ? = inconclusive; / = no result given; [ ] = another dose, or the depositor's remark. Unless noted, the rule behind the calls is not given here.

SMILES	RGS4-Gao reg	RGS7-Gao	Avidin fluor	RGS8-Gao	RGS16-Gao	GSH fluor	Avidin counter	RGS8-Gao confirm	RGS7-Gao single	RGS16-Gao single	RGS4-Gao confirm	RGS19-Gao conf	others
COc1cccc(Nc2nnc(SCN3C(=O)c4ccccc4C3=O)s2)c1	122	130	12	153*[activator]	551	13	1	103	101	100	102	106	RGS-Gao=122*
CCOC(=O)c1c(NC(=O)Cn2cnc([N+](=O)[O-])n2)sc2c1CCCC2	98	103	9	99	91	11	/	/	/	/	/	/
CC(C)(C)c1nnc(NC(=O)CS(=O)(=O)Cc2ccccc2)s1	86	51	1	57*	61	17	-1	103	102	102	101	94	RGS-Gao=86*
Cc1cc([N+](=O)[O-])nn1CC(=O)NCc1nc2ccccc2[nH]1	104	102	11	106	107	10	/	/	/	/	/	/
C=CCn1c(Cc2ccccc2)n[nH]c1=S	96	93	8	66	9.3*	13	-1	103	107	101	106	112	RGS-Gao=96*
CCOC(=O)CSc1nc2ccccc2c(=O)n1CC1COc2ccccc2O1 (stereo unspecified)	-26*	-14*	-4	0.8*	-138	18	-6	116	130*[activator]	120	124	122
O=c1c2[nH]c3ccc(Br)cc3c2ncn1Cc1ccncc1	99	?	2	99	100	/	/	/	/	/	/	/
COc1cc(OC)cc(C(=O)N[C@H](C(=O)OCC(=O)Nc2ccc(F)c(F)c2F)C(C)C)c1	98	?	8	100	102	14	/	/	/	/	/	/
Cc1cc(NC(=O)COC(=O)C2CCC(=O)N2)c([N+](=O)[O-])cc1C (stereo unspecified)	104	101	10	100	105	9	/	/	/	/	/	/
CCOC(=O)c1c(NC(=O)c2cc(-c3ccc(O)cc3)on2)sc(C(C)=O)c1C	258*[activator]	122	12	110	344*[activator]	13	-1	106	145*[activator]	196*[activator]	152*[activator]	433*[activator]
CC(=O)Nc1ccccc1NS(=O)(=O)c1ccccc1[N+](=O)[O-]	158*[activator]	401*[activator]	204*	100	123	10	3	104	102	100	103	106
CC(C)Oc1ccc(Cc2cnc(N)nc2N)cc1	137	132	8	163*[activator]	i	40	0	104	103	102	104	100	RGS-Gao=137*
Cc1ccc(NC(=O)Cn2cc(C(F)(F)F)cc(Cl)c2=O)cc1Cl	102	94	6	102	100	16	/	/	/	/	/	/
COC(=O)Cc1c(C)nc2nc(NCc3ccc(Cl)cc3)[nH]n2c1=O	155*[activator]	151*[activator]	86*	118	178*[activator]	15	2	100	100	102	100	89
CCOC(=O)C(C(=O)OCC)C(Nc1ccccc1)c1ccccc1 (stereo unspecified)	77	79	6	73	9.4*	9	-2	99	95	100	98	90	RGS-Gao=77*
CCOc1ccccc1N1CCN(C(=O)c2ccncc2)CC1	102	103	38	101	102	13	/	/	/	/	/	/
O=C(O)CC(=O)Nc1ccccc1C(=O)O	97	94	12	98	97	31	/	/	/	/	/	/
CC(CNCC1CCCO1)COc1ccccc1 (stereo unspecified)	113	108	3	123	175	35	/	/	/	/	/	/
Cc1cc(C)cc(N(CC(=O)NCc2ccco2)C(=O)CCC(=O)Nc2ccccn2)c1	100	101	33	100	102	24	/	/	/	/	/	/

Screening results: PubChem BioAssay, NMMLSC
